A selection: hits, their analogues and other compounds. The true share with any hit is near 19%.
IL1B secr inh: qHTS for Inhibitors of Inflammasome Signaling: IL-1-beta AlphaLISA Primary Screen | 4.7% of 360,000 active | THP-1 LPS/ATP IL-1B secretion, AlphaLISA, 16 h; stronger effect = lower value | activity change, % at 57.5 µM | AID 743279, 2014; in the data active means activity change below about -50%; inconclusive means mostly about -30% to -49%
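Secreted IL-1B measured by AlphaLISA bead assay after 16 h compound exposure of THP-1 cells; compounds (final up to 57.5 uM) added 1 h before LPS (250 ng/mL) and ATP (1.25 mM) stimulation; lower signal means less secretion.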
HT1080 IDH1KD tx: qHTS for induction of synthetic lethality in tumor cells producing 2HG: qHTS for the HT-1080-IDH1KD cell line. AID 686971, 2013. Potency, µM (series often up to 46.1 µM), inactives show top-dose activity, negative = toxicity, hits mostly cytotoxic. HT-1080 IDH1 knockdown viability, ATP luminescence, 48 h. 2% of 360,000 active;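 further: potency means the concentration at half of the fitted maximal effect; 0% = DMSO wells and -100% = cell-free medium wells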
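% activity derives from luminescence (CellTiter-Glo), normalised to DMSO and no-cell wells. HT-1080-IDH1KD cells, 750/well, had 48 h compound exposure at 37 °C.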
HT1080-NT tox: qHTS for induction of synthetic lethality in tumor cells producing 2HG: qHTS for the HT-1080-NT fibrosarcoma cell line. 1.6% of 360,000 active. Potency, µM (titrated, usually from 46.1 µM), for the others: at the top dose activity, negative = less viability, most hits filed as cytotoxic. HT-1080-NT fibrosarcoma viability, CellTiter-Glo ATP luminescence, 48 h. AID 686970, 2013;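 further: NT is the 2HG producing partner of a matched IDH1 knockdown line; potency means the concentration at half of the fitted maximal effect; 0% = DMSO-treated cells and -100% = media-only wells without cells; nearly all actives have a fitted effect of over 55% in size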
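A 48-hour cytotoxicity screen used HT-1080-NT cells plated 2 hours before compound delivery. ATP-based CellTiter-Glo luminescence measured viability, normalized to DMSO and no-cell controls.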
ELG1 DNA repair: qHTS screen for small molecules that inhibit ELG1-dependent DNA repair in human embryonic kidney (HEK293T) cells expressing luciferase-tagged ELG1; HEK293T ELG1-luciferase reporter, luminescence, 16 h; DNA damage induced by 5-fluorouridine; AID 504467, 2011; Potency, µM (doses to about 46.1 µM), for the others: at the top dose activity change, negative = inhibition, most hits filed as inhibitors; 2.3% of 330,000 active; further: potency means the concentration at half of the fitted maximal effect; nearly all actives have a fitted effect of over 55% in size
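Quantitative HTS, concentration-response format. 2,000 cells/well co-treated with 5-fluorouridine and compound, 16 hr in 5% CO2 at 37 °C; ONE-Glo luminescence read after 30 min.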
DT40 TDP1 CPT: qHTS for Inhibitors of human tyrosyl-DNA phosphodiesterase 1 (TDP1): qHTS in cells in presence of CPT; chicken DT40 Tdp1-/-;hTDP1 cells + 20 nM CPT, ATP luminescence, 48 h; Potency, µM (doses to about 46.2 µM), for inactives: at the top dose activity change, negative = growth inhibition, usual class: inhibitors; 12% of 420,000 active; further: potency means the concentration at half of the fitted maximal effect; nearly all actives have a fitted effect of over 55% in size
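Chicken DT40 Tdp1-/- cells stably complemented with human TDP1 were seeded at 400 cells/well in medium containing 20 nM camptothecin, exposed to pin-transferred compounds, and grown at 37 °C for at least 48 hr. Viability was read as ATP luminescence.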
DT40 TDP1 no CPT: qHTS for Inhibitors of human tyrosyl-DNA phosphodiesterase 1 (TDP1): qHTS in cells in absence of CPT; 15% of 420,000 active; DT40 Tdp1-/- hTDP1 cells, no CPT, ATP luminescence, 48 h; Potency, µM (doses to about 46.2 µM), without a hit: at the top dose activity change, negative = growth inhibition, hits mostly inhibitors; further: potency means the concentration at half of the fitted maximal effect; nearly all actives have a fitted effect of over 55% in size
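Chicken DT40 Tdp1-/- cells complemented with human TDP1, screened without camptothecin (DMSO vehicle only), 400 cells/well. Compounds pin-transferred, cells incubated at 37 °C for at least 48 hr. Growth read as ATP-dependent luminescence (CellTiter-Glo, 30 min at RT).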
Numbers without * were called inactive; i = inactive; ? = inconclusive; . = no result shown. Unless noted, the call rests on the fitted dose curve; in most records, active means well fitted curve in the direction sought with a large enough effect; inconclusive means small, poorly fitted or top-dose-only effect, or another doubt; inactive means no such curve, though single readings can be large; an effect the other way counts as inactive or inconclusive. Unless noted, on the % scale 0 is the no-effect control and ±100 the full control effect.

SMILES | IL1B secr inh | HT1080 IDH1KD tx | HT1080-NT tox | ELG1 DNA repair | DT40 TDP1 CPT | DT40 TDP1 no CPT
CC(=O)Nc1ccccc1-c1nc2ccccc2n(C(C)C(=O)Nc2cccc(C)c2C)c1=O (stereo unspecified) | . | . | . | . | 21µM* | ?
O=C(C[n+]1cc(-c2ccccc2)n2c1CCC2)N1c2ccccc2Sc2ccccc21 | i | -23% | 1% | 3% | 5.2µM* | 2.6µM*
O=C(Nc1nccs1)c1ccc(Cl)c([N+](=O)[O-])c1 | -69* | 1% | -3% | 0% | 5% | 3%
COc1cccc(NC(=S)N2CCC(C(=O)c3ccc(F)cc3)CC2)c1 | ? | 0% | -2% | . | ? | ?
Nc1nc(Nc2cccc(Cl)c2)sc1C(=O)c1ccc(F)cc1 | . | . | . | . | 18µM* | 23µM*
CS(=O)(=O)c1ccc2nc(NC(=O)c3ccc(NS(=O)(=O)c4ccc(F)c(F)c4)cc3)sc2c1 | 80 | 0% | 0% | ? | -15% | -30%
CCCCCCCNC1=CC(=O)CC(c2ccccc2)C1 (stereo unspecified) | 63 | 16µM* | ? | -6% | 6.5µM* | 5.8µM*
O=C(/C(=C/c1ccncc1)n1ccnc1)c1ccc(Cl)cc1Cl | -10 | -1% | -3% | ? | 16µM* | 13µM*
CC(=O)NC12CC3CC(C1)CC(C(=O)OCC(=O)c1ccc4c(c1)OCCO4)(C3)C2 | -10 | -6% | -9% | ? | ? | ?
N=c1ccn(Cc2cccc(Cl)c2)cc1 | ? | -16% | -4% | ? | 2.6µM* | 2.1µM*
CCCn1c(NC(=O)C2COc3ccccc3O2)nc2ccccc21 (stereo unspecified) | 5 | -16% | -22% | 9% | 18µM* | 18µM*
O=C(NCc1ccccc1)C(c1ccco1)N(C(=O)c1csnn1)c1ccccc1 (stereo unspecified) | 0 | -2% | 0% | -1% | 0% | -10%
CCOc1ccc(N/C(N)=N/c2nc(CSc3nnc(C)s3)cc(=O)[nH]2)cc1 | 37 | 0.92µM* | 0.21µM* | ? | 0.65µM* | 0.58µM*
OC(c1ccc(F)c(F)c1)c1nc(-c2cccc(F)c2)cs1 (stereo unspecified) | 28 | ? | ? | . | 15µM* | ?
Cc1ccc(S(=O)(=O)n2cccc2C)cc1 | 4 | -3% | -2% | . | ? | -2%
Cc1ccc(NC(=O)CSc2nc3nccnc3c(=O)n2CCc2c[nH]c3ccccc23)cc1C | . | . | . | . | 13µM* | 12µM*
O=C(CSc1nc(-c2ccco2)cc(C(F)(F)F)n1)Nc1ccc(C(=O)N2CCOCC2)cc1 | -3 | -6% | 0% | ? | ? | ?
CC(C)NC(=O)COC(=O)C1CSC2(c3ccc(Br)cc3)CCC(=O)N12 (stereo unspecified) | 12 | 10% | 8% | -6% | 7% | 2%
CCOc1ccc2nc(NCCNC(=S)NCCCN(C)C)c(C#N)cc2c1 | . | ? | -24% | -2% | ? | 26µM*
COc1ccc(C(CNC(=O)C(CCSC)NC(=O)c2ccccc2OC)N2CCCCC2)cc1 (stereo unspecified) | -25 | 6% | -1% | 1% | ? | ?
CCCCC(=O)N1CCc2cc(OC)c(OC)cc2C1COc1ccc(OC)cc1 (stereo unspecified) | . | . | . | . | 16µM* | 21µM*
CCOCC(O)CNc1ccccc1 (stereo unspecified) | 3 | 17% | 10% | 14% | 1% | -11%
